ChEMBL document CHEMBL3433997, “St. Jude Leishmania screening dataset” (2016)

Experiments:
Format in all cases: functional
[1] = biological target: Solute carrier family 2, facilitated glucose transporter member 1 (Homo sapiens) (UniProt P11166); assay: ST_JUDE_LEISH: Cytotoxicity at 2uM final concentration against transgenic Leishmania Mexicana promastigotes LmGLUT1 that are glucose transport deficient and complemented with the human glucose transporter GLUT1. Activity is measured by DNA content using SYBR green in vitro
Chain of Solute carrier family 2, facilitated glucose transporter member 1 (Homo sapiens) (P11166 whole entry): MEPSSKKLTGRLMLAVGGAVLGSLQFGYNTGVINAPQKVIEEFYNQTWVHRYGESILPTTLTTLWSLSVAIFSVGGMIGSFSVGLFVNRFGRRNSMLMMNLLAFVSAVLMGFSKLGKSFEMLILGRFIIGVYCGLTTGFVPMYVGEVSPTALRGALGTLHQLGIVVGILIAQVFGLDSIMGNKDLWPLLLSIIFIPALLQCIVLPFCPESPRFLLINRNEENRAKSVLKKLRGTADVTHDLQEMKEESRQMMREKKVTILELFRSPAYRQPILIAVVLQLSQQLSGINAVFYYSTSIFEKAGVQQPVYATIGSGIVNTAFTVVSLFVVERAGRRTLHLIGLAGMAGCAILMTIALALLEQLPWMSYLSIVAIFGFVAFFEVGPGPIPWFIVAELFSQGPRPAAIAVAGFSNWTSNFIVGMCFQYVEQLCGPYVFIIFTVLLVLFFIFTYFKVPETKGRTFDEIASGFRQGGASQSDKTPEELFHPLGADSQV

[2] = biological target: Hexose transporter 1 (Plasmodium falciparum) (UniProt O97467); assay: ST_JUDE_LEISH: Cytotoxicity at 2uM final concentration against transgenic Leishmania Mexicana promastigotes LmPfHT that are glucose transport deficient and complemented with the Plasmodium falciparum hexose transporter. Activity is measured by DNA content using SYBR green in vitro
[3] = biological target: Glucose transporter (Leishmania mexicana) (UniProt O61059); assay: ST_JUDE_LEISH: Cytotoxicity at 2uM final concentration against transgenic Leishmania Mexicana promastigotes LmGT2 that are glucose transport deficient and complemented with the L. Mexicana glucose transporter 2. Activity is measured by DNA content using SYBR green in vitro

SMILES | inhibition [1] | inhibition [2] | inhibition [3]
Cc1nc2ccc(-c3nc4cc(N)ccc4[nH]3)cc2[nH]1 | -2.46% | 10% | 1.44%
NC(=O)c1cc2nc(NC3CCC3)nc(Nc3cccc4[nH]ncc34)c2[nH]1 | -0.69% | -0.16% | -1.17%
CCCc1cc(OC)c(CC2c3cc(O)c(Cl)cc3C(c3ccccc3)CN2C)cc1OC (stereo unspecified) | 7.84% | 1.11% | 3.98%
CC(=O)Nc1ccc(CNC2Cc3ccc(-c4ccc(Cl)c(Cl)c4)cc3C2)cc1 (stereo unspecified) | -0.97% | -1.57% | -0.25%
Nc1cccc(-c2ccc3ccnc(N)c3c2)c1 | 3.63% | 4.39% | 3.35%
CNC(=O)CNC(=O)COc1cccc2ccccc12 | 2.49% | 1.21% | 2.7%
CN1CCCC1CCNCc1cccc(-c2cnc(N(C)C3CCCCC3)nc2)c1 (stereo unspecified) | 102% | 102% | 101%
O=C(NC1CCCCN(Cc2ccccc2O)C1)c1ccc(-c2ccccc2)cc1 (stereo unspecified) | 2.73% | 2.62% | 2.4%
CCn1c(-c2nonc2N)nc2c(-c3cccc(NC(=O)Nc4cccc(OC)c4)c3)ncc(OCCCN)c21 | 0.06% | 2.8% | 1.32%
CC(C)CCN(Cc1cncn1Cc1cccc(Cl)c1)C(=O)c1cncc(-c2ccccc2)c1 | 5.13% | 6% | 5.78%
CCc1ccc(-c2nc3cc(NC(=O)c4ccc([N+](=O)[O-])o4)ccc3o2)cc1 | 1.01% | 2.33% | 0.78%
COc1ccc2nc(C)cc(N/N=C/c3cccc([N+](=O)[O-])c3)c2c1 | 8.97% | 7.38% | 7.7%
O=C(Nc1ccncc1)c1cn(-c2ccccc2)nc1-c1cccs1 | 5.19% | 2.4% | 3.52%
Cc1nc2nc(N)nc(N)c2c(C)c1Cc1cccc(C(N)=O)c1 | 1.17% | 1.95% | -1.43%
CC(C)Cn1c(Sc2ccc(C#N)c([N+](=O)[O-])c2)nnc1-c1ccccc1 | 6.46% | 6.58% | 3.76%
O=[N+]([O-])c1cccc(CNCC2CCN(Cc3ccc(C(F)(F)F)cc3)CC2)c1 | 0.44% | 5.74% | 6.41%
CCOC(=O)c1ccc(OCCCCCCOc2ccc(Br)cc2)cc1 | 1.32% | 4.52% | -0.5%
